Laboratory results taken from PubChem BioAssay (Tox21).
Inconclusive results are not listed. A call without a number means that no potency is given here. Calls of active or inactive are those of the source. Calls follow the shape of the dose curve; as a rule, active = well fitted cell-killing curve with a large enough effect in the repeat runs; inconclusive = weak or mixed curves, or effect the other way; inactive = flat fitted curve, though single readings scatter.

experiment: qHTS assay to identify small molecule that activate the aryl hydrocarbon receptor (AhR) signaling pathway - cell viability counter screen (AID 743086); conditions: HepG2-AhR-luc viability, CellTiter-Fluor, 24 h; series mostly up to 70.3 µM;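 also: HepG2 liver cells carrying the AhR DRE luciferase reporter; nearly all actives have a fitted effect of over 45% in size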
From the text: U.S. Tox21 Program National Center for Advancing Translational Sciences [NCATS] NIH Chemical Genomics Center [NCGC] U.S. Environmental Protection Agency [EPA] National Institutes of Environmental Health Sciences [NIEHS] National Toxicology Program [NTP] U.S. Food and Drug Administration [FDA] Tox21 Assay overview: The Aryl hydrocarbon Receptor (AhR), a member of the family of basic helix-loop-helix transcription factors, is crucial to adaptive responses to environmental changes. AhR mediates cellular responses to environmental pollutants such as aromatic hydrocarbons through induction of phase I and II enzymes but also interacts with other nuclear receptor signaling pathways A cell based HepG2-AhR-luc assay (HG2L7.5c1 cell line, developed by Dr. Michael S. Denison, University of California at Davis) was used to assess the activation of AhR. HepG2 (human hepatocellular carcinoma) cells were stably transfected with an Ah receptor-responsive firefly luciferase reporter gene plasmid containing 20 dioxin responsive elements and luciferase reporter gene. Increased luciferase activity can be used to identify the compounds that induce AhR activation. The cytotoxicity of the compounds screened against the HepG2-AhR-luc cell line was tested in parallel by measuring the cell viability using CellTiter-Fluor assay in the same wells.
Tox21 Assay Protocol Summary: 4000 cells in 5 uL/well were dispensed into white wall/solid bottom 1536-well plates using a Multidrop Combi (Thermo Fisher Scientific Inc., Waltham, MA) dispenser. After the assay plates were incubated at 37C for 5 h, 23 nL of compound or DMSO vehicle was transferred to the assay plates by a pintool station (Kalypsys, San Diego, CA). The plates were incubated at 37C for 24 hr. For cell viability measurement, 1 ul/well of CellTiter-Fluor reagent (Promega, Madison, WI) was added into the assay plates using a Flying Reagent Dispenser (FRD) (Aurora Discovery, CA),and then the assay plates were incubated at 37C for 30 min. The fluorescence intensity in the plates was measured using a ViewLux plate reader (PerkinElmer, Shelton, CT), followed by the addition of 4 uL of ONE-Glo Luciferase Assay reagent (Promega) using an FRD (Aurora Discovery). After the assay plates were incubated at room temperature for 30 min, luminescence intensity was measured using a ViewLux plate reader (Perkin Elmer).

| SMILES | Potency |
| --- | --- |
| CC(=O)O[C@H](CC(=O)[O-])C[N+](C)(C)C | inactive |
| CCCCCN(CCCCC)C(=O)C(CCC(=O)O)NC(=O)c1ccc(Cl)c(Cl)c1 (stereo not given) | inactive |
| COc1cc(C(=O)N2CCOCC2)cc(OC)c1OC | inactive |
| CC(C)=CCC/C(C)=C/C(=O)O | inactive |
| Fc1ccccc1-c1ccccc1 | inactive |
| C=C(C)C(=O)OCCC(C)OC(=O)C(=C)C (stereo not given) | inactive |
| CC/C=C\C#N | inactive |
| COc1nc(C)nc(N)n1 | inactive |
| NC1CCN(c2cccc(Cl)n2)CC1 | inactive |
| CCN(CC)S(=O)(=O)c1ccc(C(=O)O)cc1 | inactive |
| C1CCCCCCCCCCC1 | inactive |
| Cn1cnc2c(=O)[nH]c(N)nc21 | inactive |
| C=CC(=O)N1CCOCC1 | inactive |
| CC(C)(C)C(=O)/C=C/c1ccc(Cl)cc1 | inactive |
| COc1cc(C)cc(O)c1 | inactive |
| NS(=O)(=O)c1cc(C2(O)NC(=O)c3ccccc32)ccc1Cl (stereo not given) | inactive |
| CC(O)CN(CCCN(C)C)CCCN(C)C (stereo not given) | inactive |
| CO[Si](CCCNCCC[Si](OC)(OC)OC)(OC)OC | inactive |
| CC(C)(C)N(CCO)CCO | inactive |
| C=C(C)[C@@H]1CCC2=CC(=O)C[C@@H](C)[C@]2(C)C1 | inactive |

| SMILES | Potency |
| --- | --- |
| C#CC(O)C(CC)CCCC (stereo not given) | inactive |
| CCCCc1ccc2cccc(S(=O)(=O)O)c2c1 | inactive |
| CC(C)c1ccc2oc3nc(N)c(C(=O)O)cc3c(=O)c2c1 | inactive |
| CSc1ccc(C=O)cc1 | inactive |
| CCCCCCC(=O)OCC | inactive |
| CCCCCOC(=O)Nc1nc(=O)n([C@@H]2O[C@H](C)[C@@H](O)[C@H]2O)cc1F | inactive |
| CCCCCCOC(=O)CC(CC(=O)OCCCCCC)(OC(=O)CCC)C(=O)OCCCCCC | inactive |
| CC(CCO)CCCC(C)(C)O (stereo not given) | inactive |
| C=CCOCC(O)CS(=O)(=O)O (stereo not given) | inactive |
| Nc1nc(F)nc2c1ncn2[C@@H]1O[C@H](CO)[C@@H](O)[C@@H]1O | inactive |
| O=C1C(CCS(=O)c2ccccc2)C(=O)N(c2ccccc2)N1c1ccccc1 (stereo not given) | inactive |
| COc1cc(CCC(C)=O)ccc1O | inactive |
| N#CC1(O)CCCCC1 | inactive |
| CSc1nc(NC2CC2)nc(NC(C)(C)C)n1 | inactive |
| N#CCN(CC#N)CCN(CC#N)CC#N | inactive |
| C=C(C)C(=O)OCCCCCCCCCCCCCCCCCC | inactive |
| NS(=O)(=O)c1cc2c(cc1Cl)NC(CSCc1ccccc1)=NS2(=O)=O | inactive |
| CC(=O)N[C@@H](CCC(N)=O)C(=O)O | inactive |
| CCOC(=O)Nc1ccc2c(c1)N(C(=O)CCN1CCOCC1)c1ccccc1S2 | inactive |
| NS(=O)(=O)c1cc2c(cc1C(F)(F)F)NC(Cc1ccccc1)NS2(=O)=O (stereo not given) | inactive |
